Reference: PubChem BioAssay (Tox21)
Records with an inconclusive call do not appear. Activity calls are given as the source filed them. Unless noted, the call rests on the fitted dose curve.

Experiment: qHTS assay for small molecules that induce genotoxicity in human embryonic kidney cells expressing luciferase-tagged ATAD5 (AID 651632; active means well fitted activation curve with a large enough effect in the repeat runs; further: nearly all actives have a fitted effect of over 15% in size)
Details: HEK293T ATAD5-luciferase induction, 16 h; series mostly up to 83.3 µM; activation: at the top concentration
How it was run: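 A rise in luciferase signal from ATAD5-tagged HEK293T cells marks genetic stress. Cells were exposed to compounds for 16 hr at 37C, 5% CO2, then luciferase was quantified after a 30 min room-temperature incubation with Amplite.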
On the % scale 0 is the no-effect control and ±100 the full control effect; potency means the concentration at half of the fitted maximal effect.

Compound | activation | Potency
CSc1ccc(Oc2ccc(S(N)(=O)=O)cc2CN(C)C)cc1C | 0.988% (inactive) | –
NC(=O)N(O)[C@@H]1COc2cc(OCc3ccccc3)ccc21 | – | 1.54 µM (active)
O=C(Nc1ccccc1)Nc1ccccc1 | 2.33% [at 95.3 µM] (inactive) | –
O=C(CCCN1CCN(c2ccc(F)cc2)CC1)NC1c2ccccc2CSc2ccccc21 (centres undefined) | -10.2% (inactive) | –
CC1=C(/C=C/C(C)=C\C=C\C(C)=C\C(=O)O)C(C)(C)CCC1 | 1.76% (inactive) | –
CCCCN(CCCC)C(=S)SSC(=S)N(CCCC)CCCC | 5% (inactive) | –
CC(=O)Oc1ccc2c(c1)CC[C@@H]1[C@@H]2CC[C@]2(C)[C@@H](O)CC[C@@H]12 | -1.58% (inactive) | –
COC(OC)(C(=O)c1ccccc1)c1ccccc1 | -3.29% (inactive) | –
Cc1ccc(S(=O)(=O)NC2CCCCC2)cc1 | -4.93% (inactive) | –
CC1C2CC(CC2C2CCCC(O)C2)C1(C)C (centres undefined) | -1.8% (inactive) | –
COCc1c(C(C)C)nc(C(C)C)c(/C=C/[C@@H](O)C[C@@H](O)CC(=O)O)c1-c1ccc(F)cc1 | 0.935% (inactive) | –
Nc1ccc(Cl)cc1[N+](=O)[O-] | 4.28% (inactive) | –
CCCC1C(CC)=CC(CC)=CN1c1ccccc1 (centres undefined) | -6.59% (inactive) | –

Experiment: qHTS assay for small molecule agonists of the p53 signaling pathway - cell viability (AID 651633); further: nearly all actives have a fitted effect of over 30% in size;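 on activity change, negative = cytotoxicity: p53RE-bla HCT reporter cells with a stable beta-lactamase p53 reporter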
Details: p53RE-bla HCT-116 viability, ATP luminescence, 16 h; series mostly up to 83.3 µM; activity change, negative = cytotoxicity: at the top concentration
How it was run: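 p53RE-bla cells, seeded at 4,000 per well and rested 5 h at 37 C/5% CO2, received compounds in DMSO for 16 h at 37 C. CellTiter-Glo was then added, and luminescence was read after 30 min at room temperature to gauge cytotoxicity.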

Compound | activity change, negative = cytotoxicity | Potency
N#C/C(=C1/SC[C@@H](c2ccc(Cl)cc2Cl)S1)n1ccnc1 | -11% (inactive) | –
CC(=O)OCC(=O)[C@@]12OC(C)(C)O[C@@H]1C[C@H]1[C@@H]3C[C@H](F)C4=CC(=O)C=C[C@]4(C)[C@@]3(F)[C@@H](O)C[C@@]12C | -11.1% [at 39.1 µM] (inactive) | –
CC(N)CN (centres undefined) | 14.7% [at 95.3 µM] (inactive) | –
CCc1cccc(N(C)C(N)=Nc2cccc3ccccc23)c1 | -13.3% (inactive) | –
CN(C)C(=O)Nc1ccc(Oc2ccc(Cl)cc2)cc1 | -8.23% (inactive) | –
CC(C)C(OC(=O)c1ccccc1)C(C)(C)COC(=O)c1ccccc1 (centres undefined) | -14.9% (inactive) | –
Cc1nccn1-c1ccc(Sc2cccc(C3(C(N)=O)CCOCC3)c2)cc1 | -7.65% (inactive) | –
Brc1cc(-c2ccc(Br)c(Br)c2Br)cc(Br)c1Br | -15.3% (inactive) | –
CC[C@H](NC(=O)c1cc(F)ccc1NS(=O)(=O)c1cccc2cccnc12)c1ccccc1 | 10.1% (inactive) | –
CC(C)c1nnc2ccc(-c3ocnc3-c3cc(F)ccc3F)cn12 | -5.29% (inactive) | –
COc1cc2c(N3CCN(C(=O)Nc4ccc(OC(C)C)cc4)CC3)ncnc2cc1OCCCN1CCCCC1 | – | 5.31 µM (active)
NC(=O)Cn1c(=O)cc(CCN2CCN(c3nccc4sccc34)CC2)c2ccc(F)cc21 | 14.5% (inactive) | –
CC(C)(O)c1ccccc1CC[C@@H](SCC1(CC(=O)O)CC1)c1cccc(/C=C/c2ccc3ccc(Cl)cc3n2)c1 | – | 13.3 µM (active)
CC(C)CCCCCOC(=O)CCCCC(=O)OCCCCCC(C)C | 10.4% (inactive) | –
CC(=O)[C@H]1CC[C@H]2[C@@H]3C=CC4=CC(=O)CC[C@@]4(C)[C@@H]3CC[C@]12C | 8.67% [at 39.1 µM] (inactive) | –
COCCOC | -11.7% (inactive) | –
